# Measured values from publication PMC7862700, “An all-to-all approach to the identification of sequence-specific readers for epigenetic DNA modifications on cytosine”.
# Assays:
# Assay in all cases: DAPPL (digital affinity profiling via proximity ligation, sequencing); 10 mM Tris-HCl pH 7.5, 50 mM NaCl, 1 mM DTT, 4% glycerol, room temperature, 30 min; GST-TFs on glutathione beads, 16-mer random dsDNA library, 0.1% formaldehyde crosslink after washing; high values mean tight binding
# [1] = molecular target: T1, FLI1 (Homo sapiens, UniProt Q01543 1-452); settings: protein: recombinant; tags: N-terminal GST; dsDNA, one strand shown
# T1 sequence: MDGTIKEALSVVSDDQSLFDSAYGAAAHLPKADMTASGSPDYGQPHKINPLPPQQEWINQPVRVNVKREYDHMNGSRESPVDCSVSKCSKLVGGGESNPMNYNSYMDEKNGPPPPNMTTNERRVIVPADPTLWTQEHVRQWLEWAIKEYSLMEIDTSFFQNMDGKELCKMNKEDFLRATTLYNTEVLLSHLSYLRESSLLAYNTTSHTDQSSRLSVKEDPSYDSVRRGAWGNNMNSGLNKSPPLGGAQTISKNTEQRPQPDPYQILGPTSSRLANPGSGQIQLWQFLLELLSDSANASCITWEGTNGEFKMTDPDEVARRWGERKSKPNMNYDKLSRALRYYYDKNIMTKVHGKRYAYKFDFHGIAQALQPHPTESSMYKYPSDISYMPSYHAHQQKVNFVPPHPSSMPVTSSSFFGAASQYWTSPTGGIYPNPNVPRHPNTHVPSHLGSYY
# Method in brief: (§1)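 Yeast served to express human transcription factors as GST fusions, which were then captured on glutathione beads and labelled with DNA barcodes. Pooled with a tag-only sample, they were incubated with 200 nmole of a 16-mer random double-stranded DNA library for 30 min at room temperature in Tris/NaCl/DTT/glycerol buffer, washed, crosslinked with 0.1% formaldehyde, ligated by proximity, amplified by PCR and sequenced. Dividing each hexamer's read frequency for a factor by its frequency for the tag-only sample gives the binding signal.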
# [2] = molecular target: T2, ELK1 (Homo sapiens, UniProt P19419 1-428); settings: protein: recombinant; tags: N-terminal GST; dsDNA, one strand shown
# T2 sequence: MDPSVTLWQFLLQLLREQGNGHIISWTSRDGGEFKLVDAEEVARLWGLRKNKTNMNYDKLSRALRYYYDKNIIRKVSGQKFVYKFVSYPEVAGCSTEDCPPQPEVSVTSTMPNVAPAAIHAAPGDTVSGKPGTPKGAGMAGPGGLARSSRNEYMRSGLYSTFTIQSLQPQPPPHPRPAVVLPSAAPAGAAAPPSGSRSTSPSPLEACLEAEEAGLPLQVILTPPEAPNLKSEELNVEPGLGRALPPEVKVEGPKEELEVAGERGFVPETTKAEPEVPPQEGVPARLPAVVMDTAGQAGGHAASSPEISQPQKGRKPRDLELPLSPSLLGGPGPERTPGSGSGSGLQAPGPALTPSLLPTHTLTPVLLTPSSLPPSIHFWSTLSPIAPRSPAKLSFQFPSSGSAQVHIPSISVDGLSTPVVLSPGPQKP
# Method in brief: as §1
# [3] = molecular target: T3, GABPA (Homo sapiens, UniProt Q06546 1-454); settings: protein: recombinant; tags: N-terminal GST; dsDNA, one strand shown
# T3 sequence: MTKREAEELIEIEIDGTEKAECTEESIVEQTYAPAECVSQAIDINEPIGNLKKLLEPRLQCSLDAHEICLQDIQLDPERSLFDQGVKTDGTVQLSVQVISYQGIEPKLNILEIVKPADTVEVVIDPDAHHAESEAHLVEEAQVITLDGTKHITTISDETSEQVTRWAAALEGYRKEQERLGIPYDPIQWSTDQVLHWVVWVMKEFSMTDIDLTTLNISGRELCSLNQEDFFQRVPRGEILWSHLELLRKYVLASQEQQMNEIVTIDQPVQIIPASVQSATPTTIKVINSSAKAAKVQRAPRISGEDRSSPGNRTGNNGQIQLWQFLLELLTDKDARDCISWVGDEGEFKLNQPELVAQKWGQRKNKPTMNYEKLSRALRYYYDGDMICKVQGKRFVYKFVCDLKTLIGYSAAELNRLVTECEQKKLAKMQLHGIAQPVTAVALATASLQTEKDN
# Method in brief: as §1
# [4] = molecular target: T4, ERG (Homo sapiens, UniProt P11308 1-479); settings: protein: recombinant; tags: N-terminal GST; dsDNA, one strand shown
# T4 sequence: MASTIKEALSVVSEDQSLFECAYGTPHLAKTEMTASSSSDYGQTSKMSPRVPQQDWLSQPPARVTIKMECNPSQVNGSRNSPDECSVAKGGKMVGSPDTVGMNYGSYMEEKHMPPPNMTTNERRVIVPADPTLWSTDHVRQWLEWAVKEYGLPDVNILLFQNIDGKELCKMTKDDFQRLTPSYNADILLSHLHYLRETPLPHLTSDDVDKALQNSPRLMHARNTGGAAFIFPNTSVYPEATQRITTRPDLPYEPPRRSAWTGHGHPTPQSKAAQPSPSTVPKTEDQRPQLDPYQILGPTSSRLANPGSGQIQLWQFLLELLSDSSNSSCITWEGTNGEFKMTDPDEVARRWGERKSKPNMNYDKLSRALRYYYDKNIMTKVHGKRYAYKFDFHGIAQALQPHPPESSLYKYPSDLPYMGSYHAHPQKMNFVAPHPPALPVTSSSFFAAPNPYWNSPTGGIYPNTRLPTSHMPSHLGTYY
# Method in brief: as §1
# [5] = molecular target: ELF1 (Homo sapiens, UniProt P32519 1-619); settings: protein: recombinant; tags: N-terminal GST; dsDNA, one strand shown
# Sequence of ELF1 (P32519 whole entry): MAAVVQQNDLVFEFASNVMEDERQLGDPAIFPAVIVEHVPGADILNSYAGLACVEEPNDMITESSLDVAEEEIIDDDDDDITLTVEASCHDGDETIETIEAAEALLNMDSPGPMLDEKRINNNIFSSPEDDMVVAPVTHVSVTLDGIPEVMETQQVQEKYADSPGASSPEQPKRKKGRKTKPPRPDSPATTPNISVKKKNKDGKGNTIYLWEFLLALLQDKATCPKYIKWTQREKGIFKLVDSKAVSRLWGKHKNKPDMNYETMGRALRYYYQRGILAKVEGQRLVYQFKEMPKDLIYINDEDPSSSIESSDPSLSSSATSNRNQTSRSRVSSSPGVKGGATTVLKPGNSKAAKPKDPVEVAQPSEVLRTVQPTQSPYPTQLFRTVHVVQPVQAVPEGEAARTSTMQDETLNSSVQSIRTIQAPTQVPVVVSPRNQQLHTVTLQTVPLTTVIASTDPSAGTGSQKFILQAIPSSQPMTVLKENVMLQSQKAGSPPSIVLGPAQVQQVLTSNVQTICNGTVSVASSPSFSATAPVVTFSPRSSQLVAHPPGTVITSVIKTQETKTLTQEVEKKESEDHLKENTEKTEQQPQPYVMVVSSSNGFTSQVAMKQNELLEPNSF
# Method in brief: as §1
# [6] = molecular target: T5, EHF (Homo sapiens, UniProt Q9NZC4 1-300); settings: protein: recombinant; tags: N-terminal GST; dsDNA, one strand shown
# T5 sequence: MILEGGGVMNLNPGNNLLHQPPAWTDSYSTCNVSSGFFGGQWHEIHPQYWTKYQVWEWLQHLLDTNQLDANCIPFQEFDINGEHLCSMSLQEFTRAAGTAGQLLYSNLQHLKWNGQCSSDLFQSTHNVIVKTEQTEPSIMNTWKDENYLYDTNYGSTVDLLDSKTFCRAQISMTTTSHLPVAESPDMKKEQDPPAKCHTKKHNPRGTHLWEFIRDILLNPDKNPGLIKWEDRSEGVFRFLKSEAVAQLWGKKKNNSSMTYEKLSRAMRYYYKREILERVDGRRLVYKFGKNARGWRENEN
# Method in brief: as §1
# [7] = molecular target: SPI1 (Homo sapiens, UniProt P17947 1-270); settings: protein: recombinant; tags: N-terminal GST; dsDNA, one strand shown
# Method in brief: as §1
# [8] = molecular target: SPIB (Homo sapiens, UniProt Q01892 1-262); settings: protein: recombinant; tags: N-terminal GST; dsDNA, one strand shown
# Sequence of SPIB (Q01892 whole entry): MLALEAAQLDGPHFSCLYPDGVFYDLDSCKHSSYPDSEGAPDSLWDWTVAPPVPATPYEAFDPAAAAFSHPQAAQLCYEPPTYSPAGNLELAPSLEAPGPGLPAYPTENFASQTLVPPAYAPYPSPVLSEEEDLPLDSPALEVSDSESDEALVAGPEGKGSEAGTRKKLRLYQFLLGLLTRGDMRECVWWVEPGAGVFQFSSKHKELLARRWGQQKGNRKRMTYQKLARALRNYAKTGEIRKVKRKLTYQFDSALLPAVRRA
# Method in brief: as §1
# [9] = molecular target: T6, ELK3 (Homo sapiens, UniProt P41970 1-407); settings: protein: recombinant; tags: N-terminal GST; dsDNA, one strand shown
# T6 sequence: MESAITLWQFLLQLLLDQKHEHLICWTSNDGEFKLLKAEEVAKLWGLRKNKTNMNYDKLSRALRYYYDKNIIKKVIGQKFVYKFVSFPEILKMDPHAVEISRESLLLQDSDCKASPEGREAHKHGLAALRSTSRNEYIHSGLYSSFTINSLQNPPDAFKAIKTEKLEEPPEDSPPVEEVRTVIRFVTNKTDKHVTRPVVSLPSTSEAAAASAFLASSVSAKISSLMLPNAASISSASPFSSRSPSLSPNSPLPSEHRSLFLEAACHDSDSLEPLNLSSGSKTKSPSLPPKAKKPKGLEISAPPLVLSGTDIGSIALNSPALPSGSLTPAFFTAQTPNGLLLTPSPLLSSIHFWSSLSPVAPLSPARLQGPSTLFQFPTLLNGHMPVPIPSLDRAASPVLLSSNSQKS
# Method in brief: as §1
# [10] = molecular target: T7, FEV (Homo sapiens, UniProt Q99581 1-238); settings: protein: recombinant; tags: N-terminal GST; dsDNA, one strand shown
# T7 sequence: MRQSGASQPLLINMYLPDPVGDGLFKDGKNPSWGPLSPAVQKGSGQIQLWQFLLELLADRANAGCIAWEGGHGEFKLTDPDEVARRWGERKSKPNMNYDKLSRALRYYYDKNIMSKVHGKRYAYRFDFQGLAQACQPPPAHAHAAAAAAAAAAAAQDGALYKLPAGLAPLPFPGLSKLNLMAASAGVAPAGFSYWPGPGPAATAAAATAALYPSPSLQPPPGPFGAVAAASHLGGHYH
# Method in brief: as §1
# [11] = molecular target: ETV5 (Homo sapiens, UniProt P41161 1-510); settings: protein: recombinant; tags: N-terminal GST; dsDNA, one strand shown
# Sequence of ETV5 (P41161 whole entry): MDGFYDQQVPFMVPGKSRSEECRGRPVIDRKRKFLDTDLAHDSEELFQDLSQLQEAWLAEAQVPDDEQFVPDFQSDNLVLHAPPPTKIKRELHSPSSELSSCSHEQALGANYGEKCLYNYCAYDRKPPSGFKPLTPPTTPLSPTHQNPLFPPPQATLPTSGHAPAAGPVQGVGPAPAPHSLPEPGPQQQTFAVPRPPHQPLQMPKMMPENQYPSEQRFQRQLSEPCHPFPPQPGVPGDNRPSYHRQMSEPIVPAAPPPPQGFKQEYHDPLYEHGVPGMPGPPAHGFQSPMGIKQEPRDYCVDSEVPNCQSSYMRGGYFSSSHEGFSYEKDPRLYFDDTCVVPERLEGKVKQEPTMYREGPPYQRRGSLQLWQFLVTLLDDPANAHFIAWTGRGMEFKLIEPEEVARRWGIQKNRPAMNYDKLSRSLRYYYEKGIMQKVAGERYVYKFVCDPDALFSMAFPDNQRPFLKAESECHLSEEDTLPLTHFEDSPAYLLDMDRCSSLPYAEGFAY
# Method in brief: as §1
# [12] = molecular target: HSF1 (Homo sapiens, UniProt Q00613 1-529); settings: protein: recombinant; tags: N-terminal GST; chain copies: 3; dsDNA, one strand shown
# Sequence of HSF1 (Q00613 whole entry): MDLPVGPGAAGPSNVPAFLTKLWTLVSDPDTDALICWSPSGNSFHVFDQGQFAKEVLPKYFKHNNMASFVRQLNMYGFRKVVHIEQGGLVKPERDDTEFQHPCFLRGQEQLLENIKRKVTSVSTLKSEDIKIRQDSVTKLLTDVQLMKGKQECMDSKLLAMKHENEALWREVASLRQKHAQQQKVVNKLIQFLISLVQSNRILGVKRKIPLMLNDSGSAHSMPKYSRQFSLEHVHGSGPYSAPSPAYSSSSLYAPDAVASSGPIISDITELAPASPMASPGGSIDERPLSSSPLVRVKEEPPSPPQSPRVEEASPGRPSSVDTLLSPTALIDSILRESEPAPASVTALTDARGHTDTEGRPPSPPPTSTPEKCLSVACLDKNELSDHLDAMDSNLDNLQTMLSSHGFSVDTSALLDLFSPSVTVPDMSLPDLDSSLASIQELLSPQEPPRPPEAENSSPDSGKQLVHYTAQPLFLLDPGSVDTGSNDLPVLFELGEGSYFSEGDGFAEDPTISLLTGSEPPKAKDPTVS
# Method in brief: as §1
# [13] = molecular target: T8, SPIC (Homo sapiens, UniProt Q8N5J4 1-248); settings: protein: recombinant; tags: N-terminal GST; dsDNA, one strand shown
# T8 sequence: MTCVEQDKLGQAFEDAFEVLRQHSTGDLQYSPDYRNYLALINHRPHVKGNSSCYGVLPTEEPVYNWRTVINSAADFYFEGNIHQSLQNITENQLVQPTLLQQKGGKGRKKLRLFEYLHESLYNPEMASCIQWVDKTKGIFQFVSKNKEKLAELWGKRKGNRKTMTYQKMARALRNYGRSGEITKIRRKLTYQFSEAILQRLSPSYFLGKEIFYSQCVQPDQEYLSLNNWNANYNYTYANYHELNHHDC
# Method in brief: as §1
# [14] = molecular target: ELF4 (Homo sapiens, UniProt Q99607 1-663); settings: protein: recombinant; tags: N-terminal GST; dsDNA, one strand shown
# Sequence of ELF4 (Q99607 whole entry): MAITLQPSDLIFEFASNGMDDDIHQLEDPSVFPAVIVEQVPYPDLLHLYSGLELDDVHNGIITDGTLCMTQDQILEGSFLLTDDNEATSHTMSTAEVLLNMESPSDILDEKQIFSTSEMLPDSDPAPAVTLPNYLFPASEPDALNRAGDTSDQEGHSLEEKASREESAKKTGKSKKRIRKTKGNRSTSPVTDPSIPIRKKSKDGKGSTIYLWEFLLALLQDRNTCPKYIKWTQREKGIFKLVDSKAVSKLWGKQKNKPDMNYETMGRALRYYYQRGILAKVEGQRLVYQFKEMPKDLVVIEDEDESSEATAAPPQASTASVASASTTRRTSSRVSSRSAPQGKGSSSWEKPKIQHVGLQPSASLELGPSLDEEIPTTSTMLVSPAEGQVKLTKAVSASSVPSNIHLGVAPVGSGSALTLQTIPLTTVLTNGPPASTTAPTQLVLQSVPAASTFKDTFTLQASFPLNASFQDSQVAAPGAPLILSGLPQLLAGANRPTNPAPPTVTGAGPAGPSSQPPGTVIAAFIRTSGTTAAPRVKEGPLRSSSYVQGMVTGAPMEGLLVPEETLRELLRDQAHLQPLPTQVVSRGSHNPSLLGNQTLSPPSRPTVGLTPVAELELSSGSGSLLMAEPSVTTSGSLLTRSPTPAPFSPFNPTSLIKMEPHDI
# Method in brief: as §1
# [15] = molecular target: T9, ELK4 (Homo sapiens, UniProt P28324-2 1-405); settings: protein: recombinant; tags: N-terminal GST; dsDNA, one strand shown
# T9 sequence: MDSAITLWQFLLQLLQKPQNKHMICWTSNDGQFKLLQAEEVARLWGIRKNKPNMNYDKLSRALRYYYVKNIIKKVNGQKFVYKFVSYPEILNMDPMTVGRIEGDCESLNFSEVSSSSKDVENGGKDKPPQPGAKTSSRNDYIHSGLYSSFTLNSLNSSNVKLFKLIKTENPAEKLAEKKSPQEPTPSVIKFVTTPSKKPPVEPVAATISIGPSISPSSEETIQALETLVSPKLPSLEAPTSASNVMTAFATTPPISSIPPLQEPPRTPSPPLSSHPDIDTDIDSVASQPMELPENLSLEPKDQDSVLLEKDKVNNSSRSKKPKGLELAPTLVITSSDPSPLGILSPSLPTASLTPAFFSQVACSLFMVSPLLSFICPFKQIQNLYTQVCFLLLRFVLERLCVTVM
# Method in brief: as §1
# [16] = molecular target: T10, ETV2 (Homo sapiens, UniProt O00321 1-342); settings: protein: recombinant; tags: N-terminal GST; dsDNA, one strand shown
# T10 sequence: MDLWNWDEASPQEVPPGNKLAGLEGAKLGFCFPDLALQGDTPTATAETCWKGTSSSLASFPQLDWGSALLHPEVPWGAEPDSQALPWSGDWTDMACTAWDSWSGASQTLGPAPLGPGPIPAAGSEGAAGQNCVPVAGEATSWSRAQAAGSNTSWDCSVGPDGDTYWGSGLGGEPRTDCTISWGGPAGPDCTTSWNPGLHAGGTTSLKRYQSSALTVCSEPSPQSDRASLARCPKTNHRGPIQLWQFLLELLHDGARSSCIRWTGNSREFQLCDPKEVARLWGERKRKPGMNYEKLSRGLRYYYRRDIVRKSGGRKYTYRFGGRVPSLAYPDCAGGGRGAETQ
# Method in brief: as §1
# [17] = molecular target: T11, ELF3 (Homo sapiens, UniProt P78545 1-371); settings: protein: recombinant; tags: N-terminal GST; dsDNA, one strand shown
# T11 sequence: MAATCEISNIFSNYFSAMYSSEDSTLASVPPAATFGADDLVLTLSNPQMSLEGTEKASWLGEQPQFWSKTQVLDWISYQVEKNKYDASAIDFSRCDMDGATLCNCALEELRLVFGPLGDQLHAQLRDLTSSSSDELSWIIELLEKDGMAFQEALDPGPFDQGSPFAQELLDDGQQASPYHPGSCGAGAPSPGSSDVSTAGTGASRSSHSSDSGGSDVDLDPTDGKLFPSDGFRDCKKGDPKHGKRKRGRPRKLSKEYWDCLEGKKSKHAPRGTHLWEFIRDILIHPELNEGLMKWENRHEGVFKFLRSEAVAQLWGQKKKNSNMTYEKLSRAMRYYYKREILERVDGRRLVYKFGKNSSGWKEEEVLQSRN
# Method in brief: as §1
# [18] = molecular target: CRX (Homo sapiens, UniProt O43186 1-299); settings: protein: recombinant; tags: N-terminal GST; dsDNA, one strand shown
# Sequence of CRX (O43186 whole entry): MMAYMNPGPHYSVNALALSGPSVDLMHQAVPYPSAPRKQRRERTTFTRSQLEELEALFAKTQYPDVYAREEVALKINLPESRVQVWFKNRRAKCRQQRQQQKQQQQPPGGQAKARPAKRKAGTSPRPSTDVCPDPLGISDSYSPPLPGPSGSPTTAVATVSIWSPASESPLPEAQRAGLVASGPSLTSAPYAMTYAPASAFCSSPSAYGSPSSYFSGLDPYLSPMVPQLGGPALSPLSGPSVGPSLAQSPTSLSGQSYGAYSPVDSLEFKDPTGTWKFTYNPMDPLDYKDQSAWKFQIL
# Method in brief: as §1
# [19] = molecular target: ETV1 (Homo sapiens, UniProt P50549 1-477); settings: protein: recombinant; tags: N-terminal GST; dsDNA, one strand shown
# Sequence of ETV1 (P50549 whole entry): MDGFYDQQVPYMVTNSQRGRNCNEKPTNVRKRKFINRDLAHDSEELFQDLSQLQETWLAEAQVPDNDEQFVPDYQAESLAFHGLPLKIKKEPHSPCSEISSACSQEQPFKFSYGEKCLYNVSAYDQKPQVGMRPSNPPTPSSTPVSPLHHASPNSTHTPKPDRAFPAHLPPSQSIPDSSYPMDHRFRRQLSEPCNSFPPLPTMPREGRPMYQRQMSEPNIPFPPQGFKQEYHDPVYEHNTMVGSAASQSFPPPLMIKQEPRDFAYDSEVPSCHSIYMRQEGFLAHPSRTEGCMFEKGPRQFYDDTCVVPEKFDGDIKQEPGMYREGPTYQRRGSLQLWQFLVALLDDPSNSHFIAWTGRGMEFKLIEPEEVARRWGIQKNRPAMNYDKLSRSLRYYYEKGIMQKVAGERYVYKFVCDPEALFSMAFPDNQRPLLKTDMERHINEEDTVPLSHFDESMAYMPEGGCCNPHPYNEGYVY
# Method in brief: as §1
sequence,measurement,setting,value
TGTTCT,binding signal,[1],"1.4 fold enrichment (6-mer frequency, TF over GST control)"
same,binding signal,[2],"1.4 fold enrichment (6-mer frequency, TF over GST control)"
same,binding signal,[3],"1.28 fold enrichment (6-mer frequency, TF over GST control)"
same,binding signal,[4],"1.38 fold enrichment (6-mer frequency, TF over GST control)"
same,binding signal,[5],"1.39 fold enrichment (6-mer frequency, TF over GST control)"
same,binding signal,[6],"1.4 fold enrichment (6-mer frequency, TF over GST control)"
same,binding signal,[7],"1.29 fold enrichment (6-mer frequency, TF over GST control)"
same,binding signal,[8],"1.35 fold enrichment (6-mer frequency, TF over GST control)"
same,binding signal,[9],"1.21 fold enrichment (6-mer frequency, TF over GST control)"
same,binding signal,[10],"1.28 fold enrichment (6-mer frequency, TF over GST control)"
same,binding signal,[11],"1.32 fold enrichment (6-mer frequency, TF over GST control)"
same,binding signal,[12],"2.8 fold enrichment (6-mer frequency, TF over GST control)"
same,binding signal,[13],"1.45 fold enrichment (6-mer frequency, TF over GST control)"
same,binding signal,[14],"1.42 fold enrichment (6-mer frequency, TF over GST control)"
same,binding signal,[15],"1.3 fold enrichment (6-mer frequency, TF over GST control)"
same,binding signal,[16],"1.23 fold enrichment (6-mer frequency, TF over GST control)"
same,binding signal,[17],"1.38 fold enrichment (6-mer frequency, TF over GST control)"
same,binding signal,[18],"1.45 fold enrichment (6-mer frequency, TF over GST control)"
same,binding signal,[19],"1.39 fold enrichment (6-mer frequency, TF over GST control)"
